High-throughput results (PubChem)
KB-V1 MDR tox = kills drug-selected multidrug resistant KB-V1 cells; hit rate 3.4% among 400,000; KB-V1 MDR cells viability, CellTiter-Glo, 72 h; AID 1347076; Potency, µM (titrated, usually from 46.1 µM), hits mostly cytotoxic; note: % is set by controls: 0 for no effect and ±100 for the full control effect; nearly all actives have a fitted effect of over 60% in size
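Luminescent ATP read-out (CellTiter-Glo, 10 min) measures survival of drug-selected KB-V1 MDR cells after 72 h, 37 degrees C compound exposure. Medium: phenol-red-free DMEM, 10% FBS. Values from fitted concentration-response curves.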
HT1080 IDH1KD tx = toxicity to HT-1080 IDH1 knockdown cells (counter line); hit rate 2% among 360,000; HT-1080 IDH1 knockdown viability, ATP luminescence, 48 h; Potency, µM (titrated, usually from 46.1 µM), for the others: at the highest dose activity, negative = toxicity, most hits filed as cytotoxic; AID 686971;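 note: 0% = DMSO wells and -100% = cell-free medium wells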
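Assay cells: HT-1080 with IDH1 knockdown, 750 per well, RPMI/5% FBS. Exposure: 48 h at 37 °C following 2 h pre-incubation. Read: CellTiter-Glo luminescence; fitted concentration-response, curve class assigned.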
MCF10A rerep = inducers of DNA re-replication in MCF 10A breast cells; MCF 10A DNA re-replication, Hoechst nuclear intensity, 48 h; Potency, µM (series often up to 46.1 µM), without a hit: at the top dose activity, positive = re-replication, most hits filed as activators; hit rate 2.9% among 350,000; AID 624296; note: % of control where 0% means no effect; nearly all actives have a fitted effect of over 50% in size
KB-3-1 tox = KB-3-1 parental cell cytotoxicity | KB-3-1 viability, CellTiter-Glo ATP luminescence, 72 h | Potency, µM (top dose mostly 46.1 µM), most hits filed as cytotoxic | hit rate 1.4% among 400,000 | AID 1347075; note: % is set by controls: 0 for no effect and ±100 for the full control effect; nearly all actives have a fitted effect of over 60% in size
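Cells are dispensed, compounds pinned in, plates held at 37 °C for 72 h, then CellTiter-Glo is added and luminescence read after 10 minutes. Cell line: parental KB-3-1 in phenol-red-free DMEM, 10% FBS.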
SW480 rerep = induces DNA re-replication in SW480 colon adenocarcinoma cells; hit rate 1.8% among 340,000; Potency, µM (doses to about 46.1 µM), for inactives: at the highest dose re-replication activation, usual class: activators; SW480 DNA re-replication, Hoechst DNA content imaging, 48 h; note: % of control where 0% means no effect; nearly all actives have a fitted effect of over 55% in size
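First, 250 cells per well were seeded. Next, compound or vehicle (23 nL) was pinned in, plates sat 48 hr at 37 C. Finally Hoechst was added for 40 min before fluorescence scanning.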
HT1080NT lethal = kills 2HG-producing HT-1080-NT fibrosarcoma cells; HT-1080-NT fibrosarcoma viability, CellTiter-Glo ATP luminescence, 48 h; hit rate 1.6% among 360,000; Potency, µM (doses to about 46.1 µM), inactives show at the top dose activity, negative = less viability, actives largely listed as cytotoxic;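 note: NT is the 2HG producing partner of a matched IDH1 knockdown line; 0% = DMSO-treated cells and -100% = media-only wells without cells; nearly all actives have a fitted effect of over 55% in size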
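Viability by CellTiter-Glo luminescence after 48 h compound exposure at 37C of HT-1080-NT cells (750/well, RPMI, 5% FBS). % activity scaled between DMSO wells and medium-only wells, then curve-fitted and categorized by curve class.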
* marks the source's active call; other numbers are inactive results; i = inactive; ? = inconclusive; nt = not tested or not shown; [ ] = remark or other dose. Shown are actives, neighbours in structure and some others; about 7.9% of the full set was active somewhere. Calls come from the whole dose curve; as a rule, active = well fitted curve in the direction sought with a large enough effect; inconclusive = small, poorly fitted or top-dose-only effect, or another doubt; inactive = no such curve, though single readings can be large; an effect the other way counts as inactive or inconclusive. Potency is the fitted concentration of half-maximal effect.

SMILES	KB-V1 MDR tox	HT1080 IDH1KD tx	MCF10A rerep	KB-3-1 tox	SW480 rerep	HT1080NT lethal
CC(C)Cc1ccc(C(C)C(=O)Nc2ccccc2O)cc1 (stereo unspecified)	?	23µM*	12%	21µM*	-71%	3.7µM*
CCOC(=O)c1[nH]c(C)c(C(=O)OC(C)C(=O)Nc2ncc(Cl)cc2Cl)c1C (stereo unspecified)	13µM*	-29%	?	?	-1%[9.22 µM]	-24%
Cc1cc2cc(C#N)c(NCCNC(=S)NCCCN3CCOCC3)nc2cc1C	?	?	21µM*	i	16µM*	?
COc1ccc(CNCCCn2cnc3c(SC)ncnc32)cc1	?	-5%	nt	?	nt	-2%
O=C(O)c1ccc(N2N=C(c3ccccc3)CC2c2ccccc2)cc1 (stereo unspecified)	i	-1%	2.3µM*	i	?	-3%
CCOC(=O)N1CCc2c(sc3c2C(=O)NC(c2ccc(C(=O)OC)cc2)N3)C1 (stereo unspecified)	i	nt	nt	i	nt	nt
COc1cc(C(C(=O)NC(C)(C)C)N(Cc2ccccc2)C(=O)c2cnccn2)cc(OC)c1OC (stereo unspecified)	i	4%	?	i	?	5%
CC1CC(NC(=O)c2cc3c(=O)n4ccccc4nc3n2C)CC(C)(C)C1 (stereo unspecified)	?	0%	10µM*	i	10µM*	12%
O=C(CN1CCN(S(=O)(=O)c2ccc(Cl)cc2)CC1)Nc1ccc2c(c1)CCC2	i	-6%	22%	?	5%	-2%
O=C(c1ccc2nc[nH]c2c1)N1CCN(c2cccc(C(F)(F)F)c2)CC1	i	-7%	0%	i	?	7%
CC(C)(C)[C@H]1COC(=O)CC/C=C\C[C@@H](CC(=O)N(CCO)Cc2ccccc2)C(=O)N1	i	6%	0%	i	2%	25%
CC(C)CC(=O)NC(Nc1ccc([N+](=O)[O-])cc1)C(Cl)(Cl)Cl (stereo unspecified)	18µM*	-28%	5%	?	2%	?
CCc1nnc2c(NCc3ccc(F)cc3)nc3ccccc3n12	i	nt	nt	i	nt	nt
CCCCC[C@@H](C)N1C[C@H](COCc2ccccc2)Oc2cc(N3CC[C@H](N(C)C)C3)ccc2S1(=O)=O	?	15µM*	nt	?	nt	21µM*
COc1ccc(NC(=O)c2sc3ncn(CC(=O)N4CCCCC4)c(=O)c3c2C)cc1OC	i	2%	-2%	i	-22%	1%
COc1cc2c(-c3ccc4cc[nH]c4c3)c(-c3ccc(C#N)cc3)oc(=O)c2cc1OC	i	-8%	?	i	?	-4%
O=C1C(=O)N(C2CCN(C(=O)c3ccc(Cl)cc3)CC2)CCN1Cc1ccc(F)cc1	i	nt	nt	i	nt	nt
CCCN(c1ccc(C(C)C)cc1)S(=O)(=O)c1ccc2c(c1)n(C)c(=O)c(=O)n2C	i	nt	nt	i	nt	nt
COc1ccc(OC)c(CCNC(=O)c2csc3c2CCCCC3)c1	i	nt	nt	?	nt	nt
Cc1occc1-c1nnc(-c2cc([N+](=O)[O-])cc([N+](=O)[O-])c2)o1	i	0%	0%	i	13µM*	-8%
Cc1c(Cc2ccccc2)c(=O)n2c([nH]c3ccccc32)c1C#N	13µM*	?	14%	?	-16%	21µM*
COc1cc(-c2cc3nc(NCc4cccc(Cl)c4)ccn3n2)cc(OC)c1OC	?	9.2µM*	nt	?	nt	16µM*
CC1CCCC(C)N1C(=O)COC(=O)c1cccc(S(=O)(=O)N(C)c2ccccc2)c1 (stereo unspecified)	i	-11%	17%	i	-35%	-2%
Cc1cc(F)ccc1S(=O)(=O)N1CCCOC1CNC(=O)C(=O)NCCc1ccco1 (stereo unspecified)	?	1%	nt	i	nt	1%
O=C(CP(=O)(c1ccccc1)c1ccccc1)N/N=C/c1cc(Br)cc(Br)c1O	?	?	5.8µM*	i	?	-10%
SMILES	KB-V1 MDR tox	HT1080 IDH1KD tx	MCF10A rerep	KB-3-1 tox	SW480 rerep	HT1080NT lethal
Cc1cccn2c(=O)c3cc(C(=O)NC4CCCCC4)c(=N)n(Cc4ccc(F)cc4)c3nc12	i	-8%	?	i	1.3µM*	-3%
O=C(NCCc1ccccn1)c1cc(-c2ccc(Cl)c(Cl)c2Cl)nc2ccccc12	5.8µM*	?	8%	?	-2%	-3%
C=CCn1c(SCC(=O)NNC(=O)Nc2ccc(C)cc2)nnc1-c1ccccc1	i	15%	-2%	i	2%	1%
O[C@H]1CN(Cc2cccs2)[C@@H](c2ccccc2)C[C@@H]1n1cc(-c2ccc(F)cc2)nn1	i	-12%	nt	i	nt	2%
CCN1CCN(c2ccc(NC(=O)COc3ccc(Cl)cc3C)cc2)CC1	?	12%	?	?	15µM*	-1%[9.24 µM]
CC(=O)Nc1nnc(-c2ccco2)o1	i	13%	-2%	i	1%	19%
CSc1nc(N)nc2c1ncn2CC(=O)NCCNc1ccc([N+](=O)[O-])cn1	?	8%	-6%	i	1%	9%
COc1cc(S(=O)(=O)N(Cc2ccco2)C2CCCC2)ccc1-n1cnnn1	i	9%	10%	i	0%	-1%
COc1ccc(NCc2ccccc2[N+](=O)[O-])cc1OC	21µM*	1%	?	i	19%	-5%
COc1ccc(CNC(=O)Cc2ccc(NC(=O)C3=C(C)OCCS3)cc2)cc1	15µM*	5.8µM*	8.2µM*	1µM*	?	?
C=C/C(C)=C/CC1C(=C)CCC2C(C)(C(=O)O)CCCC12C (stereo unspecified)	i	4%	2%	i	-10%	-4%
CNC1=CC(=O)CC(c2ccccc2)C1 (stereo unspecified)	i	-2%	?	i	?	-4%
CN(C)S(=O)(=O)c1cccc(NC(=S)N/N=C/c2ccco2)c1	i	8%	0%	i	-1%	5%
Cc1cc(-c2ccc(/C=N/n3cnnc3)o2)ccc1Cl	i	1%	-2%	i	-3%	3%
COc1ccc(Sc2ccc(-c3nc4cnccn4c3NC3CCCCC3)cc2OC)cc1	?	9%	3.3µM*	?	18µM*	5%
Cc1ccc(OCC(=O)Nc2cccc(S(=O)(=O)NC3=NCCCCC3)c2)cc1C	i	10%	10%	i	-8%	0%
CCc1nc(SCC(=O)NC2CCCC2)c2oc3ccccc3c2n1	?	4%	4%	i	0%	9%
